L major viab = Leishmania major promastigote growth inhibition, primary screen; actives 9% (n = 200,000); Leishmania major promastigotes, resazurin fluorescence viability; inhibition, % at 10 µM; in the data active means inhibition above about 50%;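 further: promastigotes grown with compound for 44 hours at 28 °C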
HCT116 bCat-KO = primary screen for growth suppressors in beta-catenin knockout HCT116 cells (colon tumor, human); viability, % at 10 µM; actives 1.5% (n = 140,000); AID 818, 2007; HCT116 beta-catenin knockout viability, CellTiter-Glo, 60 h; active compounds read low;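 active means viability at or under a set limit, the compound median less 4 SD, cut at about 6% in these data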
Insulin prom up = insulin promoter activators in MIN6 cells, imaging, high-content screening, mouse beta cells. MIN6 insulin promoter-GFP reporter; active compounds read high. z-score at 5 µM. actives 0.3% (n = 190,000). AID 1625, 2009;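 active means z-score above 3 at 5 µM with at least 500 cells counted in the well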
Autophagy mod = autophagy modulators in MEF cells, primary screen, imaging, high-content, MEF GFP-LC3; MEF GFP-LC3 puncta imaging; test concentration mostly 10 µM; calls only at 10 µM (by protocol); actives 0.98% (n = 190,000); AID 463193, 2010;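 active means percentage of spot-positive cells more than 3 SD above its plate mean, without a fluorescence outlier flag or 80% toxicity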
HCT116 PTEN-null = growth suppression of PTEN-null HCT116, primary screen, cell-based, CellTiter-Glo; HCT116 PTEN-null viability, 60 h; active compounds read low; viability, % at 10 µM; actives 1.2% (n = 140,000);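 active means viability at or below a set limit, 4 SD under the median of all tested compounds, cut at about 3.7% in these data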;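 further: PTEN knockout HCT116 line with beta catenin targeted HCT116 as companion control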
INS promoter inh = inhibitors of insulin promoter-driven GFP, primary screen, imaging, TRM-6 cells (human fetal islet line), eGFP reporter, cell count. reporter expression induced with tamoxifen. inhibition, % at 2 µM. actives 0.9% (n = 130,000). AID 1273, 2008;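 active means inhibition above the mean plus 3 SD, with well images judged a real hit on visual review, cut at about 60% in these data, passing the limit was not always enough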
Numbers stand for hits; 0 = inactive; ? = inconclusive; - = no result given; + = active, no number. Hits are enriched below; roughly 9.6% of the tested compounds scored in any of these assays.

SMILES	L major viab	HCT116 bCat-KO	Insulin prom up	Autophagy mod	HCT116 PTEN-null	INS promoter inh
CN(C)c1ccc(-c2nnc(-c3cccs3)o2)cc1	0	-	0	0	-	0
CC(CN1C(C)CCCC1C)OC(=O)c1ccc(Cl)cc1Cl (centres undefined)	0	-	0	+	-	-
Cc1ccc(N=C2NC(=O)S/C2=C\c2ccco2)cc1	0	0	0	0	0	0
Cn1cc(C(=O)c2ccc(Cl)cc2Cl)cc1C(=O)N/N=C(\N)COc1cccc(C(F)(F)F)c1	0	5.2	0	0	0	0
CCc1ccc(NC(=O)c2cccnc2)cc1	0	0	0	0	0	0
O=C(NCCc1ccccc1F)C1CCCN1S(=O)(=O)c1ccc2ccccc2c1 (centres undefined)	57.4	0	-	0	0	0
Cc1ccc(C(=O)c2coc3c2C(=O)C(=O)c2ccccc2-3)cc1	100.2	1.8	0	0	1.4	0
CCCc1nc(SCC(=O)Nc2cc(Cl)ccc2OC)c2c(=O)n(C)c(=O)n(C)c2n1	0	0	0	-	0	-
COCCn1c(Sc2nc(C)cs2)nc2c1c(=O)[nH]c(=O)n2C	0	0	0	0	0	0
O=C(c1ccc(-c2ccccc2)cc1)c1ccccc1C(=O)N1CCOCC1	51	0	0	0	0	0
Cn1c(=O)[nH]c(=O)c2c1nc(SCC(=O)Nc1ccccc1)n2Cc1ccccc1	0	0	0	0	0	-
CC(C)c1cccc(C(C)C)c1NC(=O)CNCc1ccccc1F	60	0	0	0	0	0
O=C(CSc1nc2ccccc2s1)CSc1nc2ccccc2s1	0	0	0	0	0	0
O=C(Nc1ccccc1)N1CC=C(c2ccccc2)CC1	81	0	0	0	0	75
Cc1ccccc1-n1c(SCC(=O)NC(N)=O)nc2sc(-c3ccccc3)cc2c1=O	60.9	0	0	0	0	0
O=C(C(Cc1ccccc1)NS(=O)(=O)c1cccc2cccnc12)N1CCc2ccccc21 (centres undefined)	94	0	0	0	0	-
Cc1ccc2nc(NC(=O)CSc3nnc(C)c(=O)n3N)sc2c1	54	0	0	0	0	0
Cc1nn(C2CCS(=O)(=O)C2)c(Cl)c1/C=C/C(=O)OCC(=O)Nc1ccccc1[N+](=O)[O-] (centres undefined)	0	-	0	0	-	-
O/N=C/c1ccc(OCc2ccccc2)c(Cl)c1	0	0	0	0	0	0
O=C1c2cccc3cccc(c23)C(=O)N1CCN1CCN(CC(O)COc2ccc3ccccc3c2)CC1 (centres undefined)	81	1.5	0	0	1.2	0
COC(=O)c1ccc(C2CC(=O)NC3=C2C(=O)CCC3)cc1 (centres undefined)	0	0	0	0	0	-
Cc1ccc(C(=O)/C=C/C(=O)c2ccc(C)cc2)cc1	101	-	0	0	-	-
COc1ccc(Cl)cc1NC(=O)CC(C)c1ccccc1 (centres undefined)	0	0	-	0	0	0
Cc1ccccc1Nc1nc(CSc2nnnn2-c2ccccc2)cs1	0	0	0	0	0	69
Cc1cc(CN2CCOCC2)c(O)c(C2(C)CCCCC2)c1	55.9	0	0	0	0	0
SMILES	L major viab	HCT116 bCat-KO	Insulin prom up	Autophagy mod	HCT116 PTEN-null	INS promoter inh
CCCOc1ccc(CN(CCO)CCO)cc1[N+](=O)[O-]	0	0	0	0	0	0
O=C1ON=C(c2ccccc2)/C1=C\c1ccco1	-	-	0	-	-	-
CN1/C(=C\C(=O)c2cncc(Br)c2)C(C)(C)c2ccccc21	91.3	0	?	0	0	0
C=CCOCCN(C)C1=NS(=O)(=O)c2cc([N+](=O)[O-])ccc21	100.0	-	0	0	-	0
CC1Cc2ccccc2N1C(=O)Cn1c(=O)oc2cc(S(=O)(=O)N3CCCCC3)ccc21 (centres undefined)	99.7	0	0	0	0	-
CCOCCCNC(=O)C(NC(=O)c1ccc2c(c1)OCO2)c1ccccc1 (centres undefined)	0	-	0	+	-	-
Cc1cccc(OCCCOc2cccc3cccnc23)c1C	69	0	0	0	0	-
CCn1c(O)c(N=NC(=O)Cn2ccc(C(F)(F)F)n2)c2ccccc21	67.0	0	0	0	0	0
Cc1nn(C)c(C(=O)N2CCc3ccccc32)c1Cl	0	0	0	0	0	0
O=C(O)/C=C/c1ccc(S(=O)(=O)NCc2ccco2)cc1	0	-	0	0	-	-
C=CCn1c(=O)c2ccccc2n2c(SCC(=O)Nc3sc(C(=O)N(CC)CC)c(C)c3C(=O)OCC)nnc12	0	0	-	0	0	-
CC(/C=C/c1ccccc1)=N\NC(=O)CSc1ccccn1	0	0	0	0	0	0
Nc1c(C(=O)OCC2CCCO2)c2nc3ccccc3nc2n1C1CCCC1 (centres undefined)	51	0	0	0	0	0
COc1ccc(/C=C/C(O)=C2/C(=O)N(C)C3(C)CC2c2ccccc2O3)cc1 (centres undefined)	80	1.8	0	0	1.4	0
COc1ccc(CCNC(=O)C(=O)NCC2CCCO2)cc1OC (centres undefined)	0	0	0	0	0	0
COc1ccc(S(=O)(=O)N2CCCC2C(=O)Nc2nc3c(s2)CCCC3)cc1 (centres undefined)	89.7	0	0	0	0	0
COc1ccc(/C=N/Nc2nccnc2Cl)cc1	0	0	0	0	0	83
CCOc1ccc(NC(=S)NC(=O)c2ccco2)cc1	-	-	0	-	-	-
CN1CCN(C(=S)c2ccc(-c3cccc([N+](=O)[O-])c3)o2)CC1	-	-	0	-	-	-
COC(=O)c1ccc(CSc2nc3c(c(=O)n2-c2ccc(F)cc2)SCC3)o1	100	0	0	0	0	0
O=C(NC(Cc1ccccc1)C(=O)NC(Cc1ccccc1)C(=O)O)c1ccccc1 (centres undefined)	56.9	-	0	0	-	-
CC(C)OC(=O)c1c(NC(=O)Cn2cnc([N+](=O)[O-])n2)sc2c1CCCC2	85	0	0	0	0	0
CCn1nc(C)c(NC(=O)CSc2nnc(-c3ccco3)n2C)c1C	0	0	0	0	0	81
CCOC(=O)c1ccc(NC(=S)N2CCSC2c2ccc(OC)cc2)cc1 (centres undefined)	0	0	0	0	0	-
C=CCc1ccccc1OCCNCc1ccccc1	71	-	-	0	-	-
Cc1cc(Nc2ccc(O)cc2)n2c(nc3ccccc32)c1C#N	0	-	0	0	-	-
CCc1ccccc1OCCCCN1CCCC1	94.5	0	0	0	0	0
CSc1nc(Oc2ccc(F)cc2)c2ccccc2n1	0	0	0	0	0	0
COc1ccc(-n2c(=S)[nH]c3cc(C(=O)Nc4cc(OC)c(OC)c(OC)c4)ccc3c2=O)c(OC)c1	0	-	0	0	-	-
CCCCOc1ccccc1C1C(C(=O)OC)=CN(CC)C=C1C(=O)OC	60.9	0	0	0	0	0

Screens (PubChem)
